SMN2 splice up – increases expression of the SMN2 splice variant; HEK293 SMN2-luciferase splicing reporter, luminescence, 30-36 h; Potency, µM (titrated, usually from 46.1 µM), for inactives: top-dose activity change, positive = activation, actives largely listed as activators; 210,000 tested, 2.8% active; AID 1458; note: % of control where 0% means no effect; nearly all actives have a fitted effect of over 55% in size
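qHTS luciferase splicing reporter: luminescence rises when SMN2 exon 7 is included in transfected HEK293 cells. Compound exposure lasted 30-36 h at 37C, with 4.5 mM final sodium butyrate as control, followed by a ONE-Glo read.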
ELG1 repair inh – inhibitors of ELG1-dependent DNA repair in HEK293T cells; HEK293T ELG1-luciferase reporter, luminescence, 16 h; DNA damage induced by 5-fluorouridine; 330,000 tested, 2.3% active; Potency, µM (doses to about 46.1 µM), inactives show at the top dose activity change, negative = inhibition, usual class: inhibitors; AID 504467; note: % is set by controls: 0 for no effect and ±100 for the full control effect; nearly all actives have a fitted effect of over 55% in size
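In this reporter screen, reduction of luminescence relative to DMSO vehicle indicated activity. Compounds and 5-fluorouridine were added together to 2,000 cells per well, incubated for 16 hr at 37 °C, then developed with ONE-Glo.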
FLuc modulator – firefly luciferase modulation, counter-screen for miR-21 project; P08659; Potency, µM (titrated, usually from 57.5 µM), for the others: at the highest dose activity change, negative = inhibition, usual class: inhibitors; purified FLuc, Km substrates, luminescence inhibition; 360,000 tested, 6.9% active; AID 588342;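 note: plate controls were vehicle for no effect and reference inhibitor for full effect; nearly all actives have a fitted effect of over 55% in size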
Target sequence (P08659 whole entry, looked up): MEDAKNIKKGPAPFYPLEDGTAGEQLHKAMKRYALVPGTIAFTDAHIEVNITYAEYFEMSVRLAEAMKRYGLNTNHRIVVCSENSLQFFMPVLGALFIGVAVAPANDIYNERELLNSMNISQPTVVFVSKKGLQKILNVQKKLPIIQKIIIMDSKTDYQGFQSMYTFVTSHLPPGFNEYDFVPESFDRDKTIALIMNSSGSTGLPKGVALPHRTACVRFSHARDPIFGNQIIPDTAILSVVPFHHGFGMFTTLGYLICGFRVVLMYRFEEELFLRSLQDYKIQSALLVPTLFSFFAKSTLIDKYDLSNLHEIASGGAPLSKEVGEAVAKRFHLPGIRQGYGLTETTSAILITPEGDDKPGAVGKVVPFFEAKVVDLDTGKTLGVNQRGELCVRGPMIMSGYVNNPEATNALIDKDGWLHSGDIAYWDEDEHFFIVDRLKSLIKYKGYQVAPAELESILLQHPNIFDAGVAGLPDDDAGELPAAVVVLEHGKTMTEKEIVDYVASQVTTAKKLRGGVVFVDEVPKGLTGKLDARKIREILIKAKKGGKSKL
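Purified P. pyralis luciferase (10nM final) with 10uM D-luciferin and 10uM ATP (Km levels) in 50mM Tris acetate pH 7.5, 10mM Mg acetate, 0.01% Tween-20, 0.05% BSA; qHTS 6-point titration, ~60 µM downward; luminescence read.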
ELG1 genotoxic – induces genotoxicity in HEK293T cells with luciferase-tagged ELG1. HEK293T ELG1-luciferase reporter, luminescence, 16 h. Potency, µM (titrated, usually from 46 µM), for the others: top-dose activity change, positive = activation, most hits filed as activators. 330,000 tested, 1.3% active. AID 504466; note: % of control where 0% means no effect; nearly all actives have a fitted effect of over 60% in size
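HEK293T cells expressing luciferase-tagged ELG1 were treated with compound or DMSO for 16 hr at 37°C. Luciferase activity was then read after 30 min with ONE-Glo at room temperature; rising signal flags genetic stress.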
Rab9 prom act – activators of Rab9 promoter. Huh7 Rab9 promoter-luciferase reporter, luminescence, 24 h. Potency, µM (top dose mostly 9.22 µM), without a hit: top-dose activation, negative = inhibition, usual class: activators. 320,000 tested, 2.8% active; note: % of control where 0% means no effect; nearly all actives have a fitted effect of over 60% in size
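Huh7 cells stably carrying Rab9 promoter–luciferase reporter, plated 1500 cells/well, compound added after 2 h and incubated 24 h at 37 °C; luciferase luminescence then read after 10 min with detection reagent.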
NPC1 promoter act – NPC1 promoter activation; Huh7 NPC1 promoter luciferase reporter, 24 h; Potency, µM (highest dose often 9.22 µM), inactives show at the highest dose activation, usual class: activators; 320,000 tested, 2.4% active; AID 485313; note: % of control where 0% means no effect; nearly all actives have a fitted effect of over 60% in size
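Readout is luciferase luminescence, reflecting NPC1 promoter activation in stably transfected Huh7 cells after 24 h compound exposure at 37 °C in reduced-serum medium with 10% FBS.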
The depositor's hits bear a star; ? = inconclusive; nt = not tested or not shown; [ ] = dose if it differs, or a comment. The list is not random: actives were taken first. Their share in the collection is about 9.2%. Calls come from the whole dose curve; as a rule, active = well fitted curve in the direction sought with a large enough effect; inconclusive = small, poorly fitted or top-dose-only effect, or another doubt; inactive = no such curve, though single readings can be large; an effect the other way counts as inactive or inconclusive. Potency is the fitted concentration of half-maximal effect.

SMILES | SMN2 splice up | ELG1 repair inh | FLuc modulator | ELG1 genotoxic | Rab9 prom act | NPC1 promoter act
COc1ccc(C(=O)Nc2cc(=O)[nH]c3ncnn23)cc1 | nt | 2% | ? | 4% | -1% | -3%
COC(=O)CC(NC(=O)c1ccc(C)cc1)c1ccccc1 (configuration not stated) | -4% | 19% | 3.8µM* | 8% | 5% | 2%
O=C(c1ccc(-c2ccc([N+](=O)[O-])cc2Cl)o1)N1CCOCC1 | ? | ? | 17µM* | ? | ? | 28%
COc1ccc(CCn2c(N)c(C#N)c3nc4ccccc4nc32)cc1OC | 24% | 23µM* | 0% | -11% | 3% | 0%
COc1ccccc1N1CCN(C(=O)c2cc(=O)c3c(C)cc(C)cc3o2)CC1 | nt | 26µM* | -15% | -6% | -3%[1.84 µM] | -7%
Cc1cc2c(s1)c1cnn(CC(=O)NCCc3ccccc3)c(=O)c1n2C | -5% | -3% | 2% | -2% | -7% | -1%
COc1cc2c(cc1OC)CN(S(=O)(=O)c1ccc(Cl)nc1)CC2 | nt | -14% | 11% | 0% | 0% | 0%
Cc1ccc(NC(=O)Nn2cnnc2)cc1Cl | nt | 7% | -3% | 8% | 1% | -1%
Cc1ccccc1NC(=O)c1c(C)oc2ccc(O)c(CN3CCN(C)CC3)c12 | 1% | nt | -7% | nt | nt | nt
O=[N+]([O-])c1ccc(CSC2=NCCS2)cc1 | nt | 19% | ? | 7% | 22% | 4%
O=C1c2ccccc2NC(c2ccccc2Cl)N1N=C1CCCCCC1 (configuration not stated) | -7%[1.84 µM] | ? | 12µM* | ? | -1% | -2%
Cc1nc(C)n(CC(C)C(=O)N2CCN(S(=O)(=O)c3ccccc3)CC2)n1 (configuration not stated) | nt | 3% | 2% | -4% | 0% | 1%
Cn1c(O)c(C=Nc2ccc(Br)cc2)sc1=O | 2.8µM* | ? | ? | ? | 4.5µM* | ?
O=S(=O)(c1ccccc1F)N1CCN(c2nc3ccccc3s2)CC1 | nt | ? | -6% | 6% | ? | 25%
COc1ccc(Br)c(OC)c1C(=O)NC(=O)Nc1nc(C)cc(C)n1 | nt | -2% | 3% | -5% | 7% | 0%
C=C(C)CSc1nncn1/N=C/c1ccc(OC)cc1 | ? | ? | 12µM* | ? | 4µM* | ?
Cc1cccc(-n2ncc3c(NCCCO)ncnc32)c1 | 11µM* | ? | 6.7µM* | 3.7µM* | 1.1µM* | 2.5µM*
Cc1ccc(C(=O)O)cc1N=Cc1cc(Br)cc(Br)c1O | 5% | -6% | 3% | 1% | -7% | -5%
COc1ccccc1NC(=O)Cn1c(=O)n(CCc2ccccc2)c(=O)c2sc3ccccc3c21 | 7% | nt | -3% | nt | nt | nt
COc1cccc(N/C=C/C(=O)c2ccc(OC)c(OC)c2)c1 | nt | ? | 1.3µM* | ? | ? | 3.5µM*
CCn1c(-c2cc(-c3ccc(C)c(C)c3)nc3ccccc23)n[nH]c1=S | nt | ? | 3µM* | 9% | 3% | -2%
CCOc1ccc(CC(=O)Nc2c(C(=O)c3ccccc3)oc3ccc(OC)cc23)cc1OCC | -4% | nt | -1% | nt | nt | nt
O=C(/C=C/c1ccc(S(=O)(=O)NCc2ccco2)cc1)NCc1ccccc1Cl | nt | -8% | -1% | 2% | 8% | -5%
Cc1ccc([N+](=O)[O-])cc1N/C=C1\CCc2ccccc2C1=O | -6% | ? | ? | 12% | ? | 4.5µM*
Cc1ccc(NC(=O)Cn2c(=O)n(-c3ccc(CC(=O)NCC4CCCO4)cc3)c(=O)c3ccccc32)cc1 (configuration not stated) | 0% | nt | -2% | nt | nt | nt
SMILES | SMN2 splice up | ELG1 repair inh | FLuc modulator | ELG1 genotoxic | Rab9 prom act | NPC1 promoter act
CCN1CCOC(=O)C1CC(=O)Nc1cc(Cl)ccc1C (configuration not stated) | 4% | nt | 1% | nt | nt | nt
Cc1cccc(NC(=S)Nc2cccc(C)n2)n1 | nt | 4% | 4% | 1% | 15% | -6%
Cc1occc1C(=O)NNS(=O)(=O)c1ccc([N+](=O)[O-])cc1 | nt | -7% | -2% | 2% | -1% | -2%
O=C(CCNC(=O)c1ccc(Br)cc1)OCc1ccccc1Cl | nt | 13% | 1% | ? | 1% | 0%
O=C(NCc1ccco1)c1ccc(-c2ccccc2Cl)o1 | 29% | ? | 17µM* | 16% | 30% | 2%
Fc1ccc(N=Cc2ccc[nH]2)cc1 | nt | 17% | -9% | 1% | -4% | 0%
O=C1N[C@H](Cc2ccccc2)COC(=O)[C@H](Cc2ccc(F)cc2)CC/C=C/C[C@@H]1CC(=O)N(CCO)Cc1ccccc1 | nt | 21µM* | nt | -12% | nt | nt
N/C(=N\OC(=O)c1cccnc1)c1ccc(Cl)cc1Cl | 13% | ? | ? | ? | ? | 12%
CN1CCCN(C(=O)c2ccccc2Cl)CC1 | nt | 1% | -2% | -2% | 4% | -3%
O=C(/C=N/NC(=O)c1ccccc1Br)c1ccccc1 | 7% | ? | 9.5µM* | 6% | 20% | 7%
Cc1ccc(NC(=O)CSc2nnc(COc3ccc(Cl)cc3)o2)cc1 | nt | nt | -10% | nt | nt | nt
COc1ccc(-n2c(C)cc(C(=O)Cn3nc(C(=O)O)c4ccccc4c3=O)c2C)cc1 | -28% | -16% | 24µM* | -2% | 1% | -1%
O=C(Cc1ccccc1)Nc1ccc2c(c1)C(=O)N(CC1CCCO1)C2=O (configuration not stated) | 3% | 8% | ? | 0% | 6% | -3%
Cc1ccc(O)c(NC(=O)c2onc(C)c2Cl)c1 | nt | ? | 17µM* | ? | -6% | 18%
NC(=S)N/N=C/c1ccc(C23CC4CC(CC(C4)C2)C3)cc1 | nt | 5% | 21µM* | ? | -7% | -1%
COc1ccc(Cl)cc1NC(=O)Cn1ccn(-c2cc(C)cc(C)c2)c(=O)c1=O | nt | nt | 4% | nt | nt | nt
O=C(NN=C1CCCC1)c1n[nH]c2c1CCCC2 | 22µM* | ? | 5.4µM* | ? | 0.63µM* | 2.5µM*
COc1ccc(-c2nc(C)c(CCNC(=O)c3ccc(F)c(F)c3)s2)cc1 | nt | nt | 21µM* | nt | nt | nt
O=C(NC1CCCCC1)C(c1cccnc1)N(C(=O)CCl)c1cccc(Cl)c1 (configuration not stated) | -74% | 21µM* | 6% | -11% | -41% | -34%
CCCc1cc(CNC(=O)C2CCC(=O)N(Cc3ccccc3F)C2)on1 (configuration not stated) | nt | 9% | 3% | -2% | 14% | 2%
Cc1ccc(/C=N/NC(=O)c2cc(-c3ccc(C)o3)[nH]n2)cc1 | nt | ? | ? | -2% | 0% | -1%
CC(C)CCNC(=O)C(c1ccc(O)cc1)N(Cc1cccs1)C(=O)C1COc2ccccc2O1 (configuration not stated) | -16% | 21µM* | 0% | -12% | -4% | -3%

Bioassay records deposited in PubChem by National Center for Advancing Translational Sciences (NCATS).
